From PubChem BioAssay (NCATS)
Records with an inconclusive call do not appear. The source made the active and inactive calls. The call rests on the fitted dose curve; in most records, active means well fitted cell-killing curve with a large enough effect; inconclusive means small, poorly fitted or top-dose-only effect, or effect the other way; inactive means flat fitted curve, though single readings scatter. Where a SMILES comes first, the peptide text is derived from it. [ ]: non-standard residue; d: D form. ξ: configuration not given here. ξPhe(βξ-Me) = CC(c1ccccc1)C(N)C(=O)O; GABA = NCCCC(=O)O

Legend:
Assay in all cases: Primary qHTS to identify gynecologic anti-cancer compounds using libraries of approved drugs and bioactive compounds (AID 1345084); further: nearly all actives have a fitted effect of over 55% in size
C33A = conditions: Gynecologic cancer cell panel viability, ATPlite luminescence, 48 h; series mostly up to 57.5 µM
How it was run: (§1)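 In this quantitative HTS, cell killing is estimated from loss of ATP-dependent luciferase light. Cells see five compound concentrations over a 48 h exposure.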

CAOV3 = conditions: Gynecologic cancer cell panel viability, ATPlite luminescence, 48 h; series mostly up to 57.5 µM
How it was run: as §1

CASKI = conditions: Gynecologic cancer cell panel viability, ATPlite luminescence, 48 h; series mostly up to 57.5 µM
How it was run: as §1

Es-2 = conditions: Gynecologic cancer cell panel viability, ATPlite luminescence, 48 h; series mostly up to 57.5 µM
How it was run: as §1

HeLa = conditions: Gynecologic cancer cell panel viability, ATPlite luminescence, 48 h; series mostly up to 57.5 µM
How it was run: as §1

Hek293T = conditions: Gynecologic cancer cell panel viability, ATPlite luminescence, 48 h, control line for the selectivity index; series mostly up to 57.5 µM
How it was run: as §1

JEG-3 = conditions: Gynecologic cancer cell panel viability, ATPlite luminescence, 48 h; series mostly up to 57.5 µM
How it was run: as §1

OV90 = conditions: Gynecologic cancer cell panel viability, ATPlite luminescence, 48 h; series mostly up to 57.5 µM
How it was run: as §1

PA-1 = conditions: Gynecologic cancer cell panel viability, ATPlite luminescence, 48 h; series mostly up to 57.5 µM
How it was run: as §1

SKOV3 = conditions: Gynecologic cancer cell panel viability, ATPlite luminescence, 48 h; series mostly up to 57.5 µM
How it was run: as §1

Tov-21-G = conditions: Gynecologic cancer cell panel viability, ATPlite luminescence, 48 h; series mostly up to 57.5 µM
How it was run: as §1

Tov112D = conditions: Gynecologic cancer cell panel viability, ATPlite luminescence, 48 h; series mostly up to 57.5 µM
How it was run: as §1

Measured: Potency

O=C(O)CC(=O)OC[C@H]1O[C@@H](Oc2ccc3c(c2)OC[C@H]2c4cc5c(cc4O[C@@H]32)OCO5)[C@H](O)[C@@H](O)[C@@H]1O
inactive: all assays above

CC1NC(=O)CCCNC(=O)C(Cc2c[nH]c3ccccc23)NC(=O)C(C)NC(=O)C(C(C)C)NC(=O)C(C(C)c2ccccc2)NC(=O)C(C(C)C)NC1=O (stereo not drawn) (cyclo([GABA]AV[ξPhe(βξ-Me)]VAW); configuration not given here)
inactive: all assays above

CC1CCCCN1S(=O)(=O)c1ccc(N2CCCC2=O)cc1 (stereo unspecified)
inactive: all assays above

CC(C)(C)c1cc(Br)cc([C@H](CC(=O)O)NC(=O)CNC(=O)c2cc(O)cc(NC3=NCC(O)CN3)c2)c1 (stereo partly specified)
inactive: all assays above

CC(C)=CCC[C@](C)(O)[C@H]1CC[C@]2(C)[C@@H]1[C@H](O)CC1[C@@]3(C)CC[C@H](O)C(C)(C)C3[C@@H](O[C@@H]3O[C@H](CO)[C@@H](O)[C@H](O)[C@H]3O[C@@H]3OC[C@@H](O)[C@H](O)[C@H]3O)C[C@]12C (stereo partly specified)
inactive: all assays above

CC1(c2nc3c(C(N)=O)cccc3[nH]2)CCCN1 (stereo unspecified)
inactive: all assays above

O=C(Nc1ccc(S(=O)(=O)Nc2nccs2)cc1)C(c1ccccc1)c1ccccc1
inactive: all assays above

COc1ccc(/C=C/C(=O)O[C@H]2[C@H](O[C@H]3[C@@H]4C=CO[C@@H](O[C@@H]5O[C@H](CO)[C@@H](O)[C@H](O)[C@H]5O)[C@@H]4[C@@]4(CO)O[C@@H]34)O[C@@H](C)[C@H](O)[C@H]2OC(C)=O)cc1
inactive: all assays above

CC(C)CC(=O)OC1OC=C(CO[C@@H]2O[C@H](CO)[C@@H](O)[C@H](O)[C@H]2O)C2CC(O)C(O)(CO)C12 (stereo partly specified)
inactive: all assays above

C[C@H]1O[C@@H](O[C@H]2CC[C@@]3(C)C(CC[C@]4(C)C3CC=C3C5CC(C)(C)CC[C@]5(C(=O)O)CC[C@]34C(=O)O)C2(C)C)[C@H](O)[C@@H](O)[C@@H]1O (stereo partly specified)
inactive: all assays above

COc1c(C)c(OCC(O)C(C)(C)O)cc2c1COC2=O (stereo unspecified)
inactive: all assays above

CN(C)CCn1cc(S(=O)(=O)c2cccc(F)c2)c2cccnc21
inactive: all assays above

C=C(C)C1CCC(C)C12CC(O)C1(C)OC1C2OC(=O)C(N)CCC(=O)O (stereo unspecified)
inactive: all assays above
